Most compounds without a hit are left out; they make up all but 3.2% or so of the library.
CaV13 FRET inh – Primary screen for inhibitors of IQ motif and Ca2+-dependent inactivation inhibitor domain binding in CACNA1D, Förster resonance energy transfer in living cells, … | HEK cells, CFP/YFP FRET ICDI-IQ, plate reader, 10 min; percent FRET-ratio fall versus neutral wells | inhibition, % at 12.3 µM | 340,000 tested, 0.098% active | AID 743397;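 active means mean replicate inhibition of at least 30% and at least 1% of replicates passing that level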;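 further: 0% = median of the neutral control wells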
Ecoli rRNA inh – reduced GFP signal of wild-type E. coli, primary screen, bacterial rRNA inhibitor project, GFP/RFP fluorescence, OD600, single point; E. coli WT GFP vs humanized-ribosome RFP mutants, 24 h; stronger effect = lower value; DMSO median 0, no signal -100; GFP signal change (wild-type ribosome), % (test concentration not listed); 350,000 tested, 1.6% active; AID 720706, 2013;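 active means significant combined selectivity score with lowered wild-type GFP, culture density cut under 30%, mutant RFP and density less affected; inactive means any of these conditions unmet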
PGC1a acetyl inh – inhibitors of PGC1a acetylation signal, primary screen, cell-based, U2OS, AlphaScreen, inhibitor mode; inhibition, % at 15.6 µM; 350,000 tested, 0.17% active; AlphaScreen anti-acetyl-lysine; with virally co-expressed GCN5 acetyltransferase;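 active means every replicate shows inhibition of at least 40%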;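 further: 0% = neutral control wells and 100% = positive control wells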
GSIS activator – GLuc luminescence reporter in INS-1E cells, primary screen for activators of glucose-dependent secretion of insulin; AID 743287, 2014; 370,000 tested, 0.61% active; activation, % at 16.6 µM; INS-1E GLuc reporter insulin secretion, 2-3 h;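 active means lowest replicate activation of at least 40%, so every replicate reaches that level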;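 further: 0% = median of neutral control wells and 100% = median of IBMX positive control wells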
DENV2 CPE rescue – inhibitors of DENV2 cytopathic effect, primary screen, cell-based, plate reader, single concentration; DENV2-infected cells, cytopathic effect rescue; CPE inhibition, % at 9.99 µM; 350,000 tested, 1.7% active; AID 651640, 2012; in the data active means CPE inhibition above about 20%, passing the limit was not always enough; tested in BHK-21 cells;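 further: 0% = median of neutral control wells and 100% = median of positive control wells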
ERAP1 inh – human ERAP1 aminopeptidase inhibitors, primary screen, biochemical, single point, plate reader. 340,000 tested, 0.15% active. inhibition, % at 10.7 µM. recombinant ERAP1, Leu-AMC fluorescence, 60 min. Endoplasmic reticulum aminopeptidase 1 (Homo sapiens), Q9NZ08;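 active means mean replicate inhibition of at least 30%, or all replicates individually reaching that 30% level; inactive means mean below 30% and not every replicate reaching it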;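 further: 0% = neutral control wells and 100% = L-leucinethiol positive control wells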
Target sequence (Q9NZ08 whole entry, looked up): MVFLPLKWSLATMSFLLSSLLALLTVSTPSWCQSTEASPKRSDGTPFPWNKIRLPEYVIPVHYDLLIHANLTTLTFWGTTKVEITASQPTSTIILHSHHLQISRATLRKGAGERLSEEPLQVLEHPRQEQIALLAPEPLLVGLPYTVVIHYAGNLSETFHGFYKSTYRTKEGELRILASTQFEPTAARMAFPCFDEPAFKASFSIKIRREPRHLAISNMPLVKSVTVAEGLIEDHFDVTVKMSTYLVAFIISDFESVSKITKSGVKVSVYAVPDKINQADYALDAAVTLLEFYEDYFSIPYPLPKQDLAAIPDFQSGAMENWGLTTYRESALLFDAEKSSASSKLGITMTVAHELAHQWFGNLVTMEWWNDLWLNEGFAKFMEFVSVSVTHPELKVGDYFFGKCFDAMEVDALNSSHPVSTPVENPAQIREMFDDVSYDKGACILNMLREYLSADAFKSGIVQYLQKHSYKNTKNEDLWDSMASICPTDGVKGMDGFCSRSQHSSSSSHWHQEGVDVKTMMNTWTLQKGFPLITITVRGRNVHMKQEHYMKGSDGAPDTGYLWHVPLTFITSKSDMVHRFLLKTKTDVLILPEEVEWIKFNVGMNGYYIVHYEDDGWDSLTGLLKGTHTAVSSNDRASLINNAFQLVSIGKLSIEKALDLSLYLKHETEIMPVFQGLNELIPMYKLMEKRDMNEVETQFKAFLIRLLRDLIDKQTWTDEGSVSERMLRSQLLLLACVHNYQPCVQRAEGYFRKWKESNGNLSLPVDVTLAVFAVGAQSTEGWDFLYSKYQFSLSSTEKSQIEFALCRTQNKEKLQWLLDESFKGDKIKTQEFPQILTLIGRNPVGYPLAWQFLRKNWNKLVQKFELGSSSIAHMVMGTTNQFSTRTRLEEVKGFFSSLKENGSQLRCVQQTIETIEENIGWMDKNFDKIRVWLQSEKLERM
* hit, by the source's call; · = no result given; ! = repeats disagree.

SMILES | CaV13 FRET inh | Ecoli rRNA inh | PGC1a acetyl inh | GSIS activator | DENV2 CPE rescue | ERAP1 inh
CO[C@H]1CN(C)C(=O)c2cc(NC(=O)c3cnccn3)ccc2OC[C@H](C)N(CC2CC2)C[C@@H]1C | · | -0.6 | 6.6 | 14.8 | 35.0* | -0.6
CN1CCN(C(=O)[C@H]2[C@H](CO)[C@H]3Cn4c(ccc(-c5cccnc5)c4=O)[C@H]3N2CC2CC2)CC1 | · | 2.5 | · | 4.2 | 7.7 | -2.7
NCCNC(=O)c1c(O)c2cccc3c2n(c1=O)CCC3 | -4.7 | 5.9 | 5.1 | 23.4 | 3.3 | 30.6*
O=C(Nc1cccc(C(F)(F)F)c1)c1csc(COCCO)n1 | -4.8 | -1.5 | -8.4 | 12.9 | 24.3* | 5.2
COc1cccc(Nc2nc(N)c([N+](=O)[O-])c(N3CCOCC3)n2)c1 | -4.0 | -29.4* | -9.2 | 26.7 | -0.1 | 7.4
CCOc1ccc(CCNC(=O)CCNC(=O)c2ccco2)cc1OCC | -5.7 | 0.8 | 1.0 | 91.8* | 3.5 | -3.5
O=C1c2ccccc2C(c2nnnn2-c2ccc3c(c2)OCCO3)N1CCc1ccc(O)cc1 (stereo not drawn) | -6.5 | -12.7 | · | 20.1 | 1.7 | ·
C[C@H]1CCCCO[C@H](CN(C)C(=O)Nc2ccc(C(F)(F)F)cc2)[C@@H](C)CN([C@@H](C)CO)C(=O)c2cc(NS(=O)(=O)c3ccc(F)cc3)ccc2O1 | · | 1.8 | -2.6 | -11.6 | 17.6 | -0.2
Cc1noc(C)c1NC(=O)N(C)C[C@@H]1Oc2c(NC(=O)Nc3ccc4c(c3)OCO4)cccc2C(=O)N([C@H](C)CO)C[C@@H]1C | · | 1.7 | 13.0 | 4.9 | -3.7 | -2.9
COc1ccc(-c2cn(CC[C@@H]3CC[C@H](NC(=O)Nc4ccc(F)cc4)[C@@H](CO)O3)nn2)cc1 | · | -1.0 | · | -9.7 | 49.7* | -2.2
CCOC(=O)c1c(NC(=O)CSc2ncccn2)sc2c1CCN(Cc1ccccc1)C2 | 36.0* | -22.9 | · | -12.9 | · | -0.6
CCOc1cccc(-c2c(C(=O)N/N=C/c3ccc(Br)cc3)nnn2-c2nonc2N)c1 | -2.4 | -11.2 | 20.6 | -17.9 | 47.5* | -0.5
CN(C)NC1=CC(=[N+]2CCCC2)CC(C)(C)C1 | 9.2 | 0.6 | -1.5 | 3.1 | 4.2 | -2.4
CCC(=O)NCCCNc1nc2c(C)cccc2cc1C#N | 45.6* | 6.4 | -0.6 | -10.5 | -3.1 | 3.2
CCS(=O)(=O)N[C@H]1CC[C@@H](CC(=O)NCc2ccc(F)cc2)O[C@@H]1CO | · | 2.1 | -1.8 | -0.4 | 4.0 | 1.0
COc1ccc(CN(C)C[C@@H]2OCCCC[C@@H](C)Oc3ccc(NS(=O)(=O)c4ccc(Cl)cc4)cc3C(=O)N([C@H](C)CO)C[C@H]2C)cc1 | · | 1.6 | -12.9 | -22.6 | 70.4* | -4.6
COc1ccc(Cc2c(-c3ccco3)nc3c(C)cc(Br)cn23)c(C)c1 | -3.4 | · | -4.8 | · | 22.6* | 0.5
Cc1ccc(CC2(OCCN(C)C)CCC(C(C)(C)C)CC2)cc1 (stereo not drawn) | -6.4 | -61.5 | · | 750.2* | 1.2 | 7.2
CCS(=O)(=O)N1CCCCN2[C@H](CO)[C@@H](c3ccc(C#CC(C)(C)O)cc3)[C@H]2C1 | · | 0.8 | 2.3 | 3.6 | 22.1* | 1.6
COc1cccc(OC)c1C(=O)Nc1ccc2c(c1)Cc1ccccc1-2 | -8.1 | -22.9* | 0.9 | -4.9 | 0.4 | 3.6
COC(=O)C[C@H]1C=C[C@H](NC(=O)Cc2ccccc2)[C@@H](CO)O1 | -6.7 | 5.2 | · | 7.6 | 0.0 | ·
CN1C(=O)c2cc(NS(C)(=O)=O)ccc2OC[C@@H]2O[C@H](CC(=O)NCc3ccccc3)CC[C@H]21 | · | 3.1 | 2.4 | -1.2 | 0.3 | -0.1
CC(=O)N1CCc2c(sc(NC(=O)Cc3ccc(F)cc3)c2C#N)C1 | -4.2 | -1.0 | -0.7 | 1.3 | -4.7 | -2.1
C[C@H]1CN([C@@H](C)CO)C(=O)Cc2cc(NS(=O)(=O)c3ccc(F)cc3)ccc2O[C@H]1CN(C)Cc1ccc(C(=O)O)cc1 | · | 3.5 | 6.2 | 9.0 | 9.3 | 1.8
CC(=O)N(C)C[C@@H]1Oc2ncc(C#Cc3cccc(F)c3)cc2C(=O)N([C@@H](C)CO)C[C@H]1C | · | 1.1 | 9.8 | 10.2 | 1.5 | 1.5
SMILES | CaV13 FRET inh | Ecoli rRNA inh | PGC1a acetyl inh | GSIS activator | DENV2 CPE rescue | ERAP1 inh
COc1ccc(Nc2nc(NC(C)C)nc3ccsc23)cc1OC | -4.6 | -6.5 | · | -1.2 | -4.0 | -0.1
CCOc1cc(OCC)cc(C(=O)NC(=S)Nc2cccc(C(F)(F)F)c2)c1 | -1.3 | · | 7.7 | · | · | ·
Cn1ccc(/C=N/N=C2/NC(=O)CS2)n1 | -1.0 | -43.2* | 3.7 | -17.9 | -0.3 | 3.2
COc1ccc([C@@H]2CC=C(C(=O)O)[C@H](c3ccccc3)N2S(=O)(=O)c2ccc(C)cc2)cc1OC | -10.1 | -5.0 | · | 0.7 | 48.8* | 0.9
Cn1c(CCC(=O)Nc2ccc(S(C)(=O)=O)cc2)nc2cc(S(=O)(=O)N3CCOCC3)ccc21 | -15.7 | 12.2 | -15.1 | -0.9 | -5.4 | 3.4
Cc1c(C(=O)Cc2ccccc2)n(C)c2ccccc12 | -1.7 | -26.2* | 17.4 | -1.0 | · | 2.3
C[C@@H]1CN([C@H](C)CO)C(=O)c2cc(NS(=O)(=O)c3cccs3)ccc2O[C@@H]1CN(C)CC1CC1 | · | 1.2 | -2.4 | 18.4 | 1.2 | -0.4
CN1CCN(C(=O)C[C@H]2CC[C@H]3[C@@H](COC[C@H](O)CN3Cc3ccc(Oc4ccccc4)cc3)O2)CC1 | · | 0.9 | -3.4 | 13.1 | -0.9 | 0.6
C#CCNC(=O)C1=C[C@H](c2cn(C(C)=O)c3ccccc23)C[C@H](OCc2ccc(CO)cc2)O1 | -6.3 | 1.9 | 1.5 | -2.1 | -10.1 | -0.8
CNC[C@H]1Oc2ccc(NC(C)=O)cc2CC(=O)N(C)C[C@H]1C | · | -1.3 | · | 12.9 | · | ·
CCC(=O)N1CC(=O)N2[C@@H](CO)[C@H](c3ccc(-c4ccc(C(=O)N(C)C)cc4)cc3)[C@@H]2C1 | · | 5.2 | -2.5 | 17.0 | -3.4 | ·
Cc1ccc(C2(C)NC(=O)N(CCOc3ccccc3)C2=O)cc1 (stereo not drawn) | · | -33.1* | · | -3.6 | · | 0.9

Source: PubChem (Broad Institute)
